A short description of assay [1]: ATG_M_06_TRANS: Attagene TRANS-FACTORIAL HepG2 Assay for M06 Transcription Factor (Internal Marker) (AID 2282983; active = hit-call score of the fitted dose curve at least 0.9, where 1 is the maximum). The conditions noted are these: HepG2 Attagene TRANS M06 internal marker reporter. Put shortly: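 Background-control reporter readout: after 24 h chemical exposure of transiently transfected HepG2 (GAL4-UAS reporter units), mRNA quantified by RT-PCR with fluorescent labeling and capillary electrophoresis. Gain-of-signal fitting against DMSO baseline.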

Assay [2] can be described thus: ATG_M_32_TRANS: Attagene TRANS-FACTORIAL HepG2 Assay for M32 Transcription Factor (Internal Marker) (AID 2282984; active = hit-call score of the fitted dose curve at least 0.9, where 1 is the maximum;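 note: transcript level of a background control reporter unit measured by RT-PCR and capillary electrophoresis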). As to conditions: HepG2 Attagene TRANS M32 internal marker reporter. In a few lines: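 After 24 h dosing of transfected HepG2 cells, total RNA was reverse-transcribed, reporter sequences PCR-amplified, 6-FAM labelled by primer extension and HpaI-digested before capillary electrophoresis. Signal increase over DMSO was fitted.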

The target of assay [3] is Nuclear respiratory factor 1 (Homo sapiens) (UniProt Q16656). Put plainly: ATG_NRF1_CIS: Attagene CIS-FACTORIAL HepG2 Assay for human Nuclear Respiratory Factor 1 (NRF1) Orphan Gene (AID 2282987). The conditions noted are these: HepG2 NRF1 cis-element reporter, Attagene multiplex; actives raise or lower the signal. In a few lines:
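HepG2 cells transiently transfected with multiple cis-regulated reporter units, exposed 24 h. Reporter mRNAs measured by RT-PCR, fluorescent labelling, HpaI digestion and capillary electrophoresis; bidirectional fitting against DMSO.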

Assay [4] in a line: ATG_NFI_CIS: Attagene CIS-FACTORIAL HepG2 Assay for human Nuclear Factor I (NFI) (AID 2282989). As to conditions: HepG2 cis-regulatory reporter, NFI response element transcription; actives raise or lower the signal. Put shortly: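 HepG2 cells transiently transfected with cis-element-driven multiplexed reporter transcription units, dosed for 24 h. Reporter mRNA quantified by RT-PCR, fluorescent labelling, HpaI digestion and capillary electrophoresis; bidirectional fit versus DMSO baseline.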

For assay [5], the target named is Myc proto-oncogene protein (Homo sapiens) (UniProt P01106). Put plainly: ATG_Myc_CIS: Attagene CIS-FACTORIAL HepG2 Assay for human Myelocytomatosis (Myc) Proto-Oncogene Transcription Factor (AID 2282990). The conditions noted are these: HepG2, Attagene cis-reporter transcription factor activity; actives raise or lower the signal. Put shortly: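 HepG2 cells transiently transfected with multiple cis-promoter-driven reporter transcription units, so endogenous TF activity is read. After 24 h compound exposure, reporter mRNA was quantified by RT-PCR, 6-FAM labelling, HpaI digestion and capillary electrophoresis; bidirectional fit versus DMSO.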
Myc proto-oncogene protein (Homo sapiens), sequence (P01106 whole entry, looked up): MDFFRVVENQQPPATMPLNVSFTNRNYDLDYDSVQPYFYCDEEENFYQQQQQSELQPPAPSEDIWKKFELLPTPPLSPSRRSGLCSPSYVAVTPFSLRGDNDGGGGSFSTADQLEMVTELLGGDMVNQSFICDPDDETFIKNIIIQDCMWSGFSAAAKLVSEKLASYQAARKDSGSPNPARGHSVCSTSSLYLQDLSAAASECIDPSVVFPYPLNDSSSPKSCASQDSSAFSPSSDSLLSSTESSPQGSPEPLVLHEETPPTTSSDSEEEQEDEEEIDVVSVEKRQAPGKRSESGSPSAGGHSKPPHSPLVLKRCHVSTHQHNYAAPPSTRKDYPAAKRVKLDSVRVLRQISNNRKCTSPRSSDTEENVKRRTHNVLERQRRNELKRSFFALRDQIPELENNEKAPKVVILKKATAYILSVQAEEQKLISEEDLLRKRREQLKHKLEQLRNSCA

A short description of assay [6]: ATG_NF_kB_CIS: Attagene CIS-FACTORIAL HepG2 Assay for human Nuclear Factor Kappa B (NF-kB) (AID 2282991). As to conditions: HepG2 Attagene cis-factorial NF-kB reporter mRNA; actives raise or lower the signal. Put shortly: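 HepG2 cells transfected with cis-promoter-driven reporter units, so endogenous transcription factor activity is measured. Reporter mRNA quantified 24 h after dosing by RT-PCR and capillary electrophoresis, with bidirectional fitting against DMSO.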

Assay [7] in a line: ATG_NRF2_ARE_CIS: Attagene CIS-FACTORIAL HepG2 Assay for human Nuclear Factor Erythroid 2 Related Factor 2 (NFR2) response to Antioxidant Response Elements (ARE) (AID 2282992). The conditions noted are these: HepG2 Attagene ARE/NRF2 reporter, transcription factor activity; actives raise or lower the signal. Put shortly:
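Fluorescence intensity of reporter-specific cDNA fragments, separated by capillary electrophoresis, reflects mRNA induction in transfected HepG2 cells at 24 h. Activity is fitted bidirectionally, DMSO serving as baseline.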

Assay [8] is described as follows: ATG_Oct_MLP_CIS: Attagene CIS-FACTORIAL HepG2 Assay for human Octamer-Binding Transcription Factor (Oct) (AID 2282993). The conditions noted are these: HepG2 Attagene cis-factorial Oct reporter, mRNA; actives raise or lower the signal. In a few lines:
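HepG2 cells transiently transfected with cis-promoter-driven multiplexed reporter transcription units, dosed for 24 h. Reporter mRNA quantified by RT-PCR, fluorescent labelling, HpaI digestion and capillary electrophoresis; bidirectional fits versus DMSO baseline.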

Assay [9] has as its target Cellular tumor antigen p53 (Homo sapiens) (UniProt P04637). Put plainly: ATG_p53_CIS: Attagene CIS-FACTORIAL HepG2 Assay for human p53 Transcription Factor (AID 2282994). The conditions noted are these: HepG2 p53 cis-element reporter, Attagene mRNA; actives raise or lower the signal. Put shortly: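 Transiently transfected HepG2 (multiple cis reporter transcription units); exposure 24 h; reporter RNA via RT-PCR, 6-FAM extension, 2 h HpaI digest at 37 C, CE detection; DMSO baseline.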

In assay [10] the target is Nuclear receptor subfamily 4 group A member 2 (Homo sapiens) (UniProt P43354). Put plainly: ATG_NURR1_TRANS: Attagene TRANS-FACTORIAL HepG2 Assay for human Nuclear Receptor Related Protein 1 (NURR1) (AID 2282985; active = hit-call score of the fitted dose curve at least 0.9, where 1 is the maximum). As to conditions: HepG2 Attagene TRANS reporter, mRNA readout. Put shortly: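 Chimeric NR-Gal4 fusion activity measured in HepG2 after 24 h treatment. Reporter transcripts detected by RT-PCR and capillary electrophoresis fluorescence; positive-direction curve fitting against DMSO.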
Nuclear receptor subfamily 4 group A member 2 (Homo sapiens), sequence (P43354 whole entry, looked up, the tested form may be a part): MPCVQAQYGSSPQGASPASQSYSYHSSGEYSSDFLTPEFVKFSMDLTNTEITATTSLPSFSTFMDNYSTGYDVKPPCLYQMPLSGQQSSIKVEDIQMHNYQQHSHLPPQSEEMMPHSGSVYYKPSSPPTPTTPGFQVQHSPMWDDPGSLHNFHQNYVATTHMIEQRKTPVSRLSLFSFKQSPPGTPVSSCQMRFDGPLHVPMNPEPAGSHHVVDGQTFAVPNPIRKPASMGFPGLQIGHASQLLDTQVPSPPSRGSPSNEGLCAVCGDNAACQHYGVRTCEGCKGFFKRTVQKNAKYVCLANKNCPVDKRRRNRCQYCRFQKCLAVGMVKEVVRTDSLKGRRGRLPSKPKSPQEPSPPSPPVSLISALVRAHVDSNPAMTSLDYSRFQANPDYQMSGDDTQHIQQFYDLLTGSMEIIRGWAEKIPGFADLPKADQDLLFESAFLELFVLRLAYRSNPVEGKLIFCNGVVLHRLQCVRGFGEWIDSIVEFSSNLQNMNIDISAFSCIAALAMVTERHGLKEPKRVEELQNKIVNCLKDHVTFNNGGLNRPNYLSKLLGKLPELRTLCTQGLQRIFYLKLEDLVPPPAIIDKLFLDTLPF

Assay [11] addresses Transcriptional activator Myb (Homo sapiens) (UniProt P10242). Put plainly: ATG_Myb_CIS: Attagene CIS-FACTORIAL HepG2 Assay for human Myeloblastosis (Myb) Proto-Oncogene Transcription Factor (AID 2282986). The conditions noted are these: HepG2 Attagene CIS-FACTORIAL Myb reporter transcription; actives raise or lower the signal. Put shortly:
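Transiently transfected HepG2 cells carrying a multiplexed cis-promoter reporter set report endogenous Myb activity after 24 h compound exposure. Reporter mRNA is read by RT-PCR with capillary electrophoresis of fluorescent products, fitted bidirectionally against DMSO.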

Assay [12] in a line: BSK_3C_TissueFactor: BioMAP Diversity Plus: 3C Assay for Tissue Factor Biomarker Activity (AID 2282997). The conditions noted are these: BioMAP 3C HUVEC, tissue factor biomarker readout; actives raise or lower the signal. In a few lines: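 Tissue factor on primary human umbilical vein endothelium was read by ELISA 24 h after dosing, gain or loss relative to DMSO. Cytotoxicity ran alongside via SRB (0.1%, TCA-fixed, 560 nm).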

Assay [13] is described as follows: BSK_3C_uPAR: BioMAP Diversity Plus: 3C Assay for Urokinase-type plasminogen activator receptor (uPAR) Biomarker Activity (AID 2282998). As to conditions: BioMAP 3C HUVEC, uPAR biomarker ELISA; actives raise or lower the signal. In a few lines: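 Human umbilical vein endothelial primary cells were exposed to test chemical for 24 h. Cell-surface uPAR was then quantified by ELISA, and responses were fitted bidirectionally against DMSO as negative control and baseline.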

Assay [14] is described as follows: BSK_3C_VCAM1: BioMAP Diversity Plus: 3C Assay for Vascular cell adhesion molecule 1 (VCAM1) Biomarker Activity (AID 2282999). As to conditions: BioMAP 3C HUVEC, VCAM1 ELISA, cytokine-stimulated; actives raise or lower the signal. In a few lines:
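Vascular primary endothelium (human umbilical vein) was exposed to chemicals and assayed 24 h later. VCAM-1 levels came from ELISA, with DMSO serving as baseline for bidirectional fitting.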

A short description of assay [15]: BSK_4H_Eotaxin3: BioMAP Diversity Plus: 4H Assay for Eotaxin 3 Biomarker Activity (AID 2283000).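 Note: CCL26 protein level quantified by ELISA in parallel with SRB cytotoxicity check.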 The conditions noted are these: primary human endothelial cells (HUVEC); actives raise or lower the signal. Put shortly:
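Human umbilical vein endothelial cells (BSK_4H system) dosed with test chemical; Eotaxin-3 (CCL26) measured by ELISA 24 h after dosing. Bidirectional curve fitting relative to DMSO negative control as baseline.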

Assay [16] has as its target Hepatocyte nuclear factor 4-alpha (Homo sapiens) (UniProt P41235). Put plainly: ATG_HNF4a_TRANS: Attagene TRANS-FACTORIAL HepG2 Assay for human Hepatocyte Nuclear Factor 4 alpha (HNF4a) (AID 2282982; active = hit-call score of the fitted dose curve at least 0.9, where 1 is the maximum). As to conditions: HepG2 HNF4a transactivation reporter, mRNA readout. Put shortly:
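In this trans-factorial format, a chimeric HNF4a-GAL4 fusion drives a GAL4-UAS reporter in transfected HepG2 liver cells. After 24 h treatment, reporter mRNA induction is measured by RT-PCR with capillary electrophoresis, relative to DMSO.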

Structures are written as SMILES. Inconclusive results are not listed. Active and inactive are the calls of the source. Rule for the calls, unless noted: active = hit-call score of the fitted dose curve at least 0.9, where 1 is the maximum; inactive = score below 0.9.

The record followed here is PubChem BioAssay (EPA / NIEHS).

Transcriptional activator Myb (Homo sapiens), sequence (P10242 whole entry, looked up): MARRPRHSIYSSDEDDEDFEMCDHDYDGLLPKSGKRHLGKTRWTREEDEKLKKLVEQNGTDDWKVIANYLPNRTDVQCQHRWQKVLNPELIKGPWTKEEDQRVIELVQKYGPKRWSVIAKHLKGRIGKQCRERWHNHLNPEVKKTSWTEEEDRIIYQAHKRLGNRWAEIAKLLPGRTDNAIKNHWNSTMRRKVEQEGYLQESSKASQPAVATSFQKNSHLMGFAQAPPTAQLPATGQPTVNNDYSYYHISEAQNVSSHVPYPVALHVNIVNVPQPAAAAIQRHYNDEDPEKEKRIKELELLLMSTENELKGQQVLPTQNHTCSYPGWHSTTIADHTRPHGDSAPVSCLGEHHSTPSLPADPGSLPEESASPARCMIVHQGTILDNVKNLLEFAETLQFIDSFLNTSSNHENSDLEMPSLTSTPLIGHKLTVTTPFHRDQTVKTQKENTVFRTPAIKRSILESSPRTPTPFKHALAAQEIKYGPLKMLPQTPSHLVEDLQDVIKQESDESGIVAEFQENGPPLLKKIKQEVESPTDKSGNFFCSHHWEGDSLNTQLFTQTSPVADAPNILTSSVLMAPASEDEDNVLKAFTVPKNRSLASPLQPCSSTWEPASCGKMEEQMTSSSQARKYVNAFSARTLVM
Cellular tumor antigen p53 (Homo sapiens), sequence (P04637 whole entry, looked up): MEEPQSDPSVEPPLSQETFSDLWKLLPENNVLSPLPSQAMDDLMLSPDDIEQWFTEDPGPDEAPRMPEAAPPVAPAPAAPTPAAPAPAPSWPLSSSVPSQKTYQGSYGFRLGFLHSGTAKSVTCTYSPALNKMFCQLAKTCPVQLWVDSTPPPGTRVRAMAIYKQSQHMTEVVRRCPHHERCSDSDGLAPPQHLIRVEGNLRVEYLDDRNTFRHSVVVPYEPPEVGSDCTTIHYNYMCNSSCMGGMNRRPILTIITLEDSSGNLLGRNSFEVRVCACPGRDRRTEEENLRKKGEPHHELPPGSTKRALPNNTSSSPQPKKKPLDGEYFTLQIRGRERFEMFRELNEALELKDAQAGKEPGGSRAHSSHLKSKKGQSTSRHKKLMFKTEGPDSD
Hepatocyte nuclear factor 4-alpha (Homo sapiens), sequence (P41235 whole entry, looked up, the tested form may be a part): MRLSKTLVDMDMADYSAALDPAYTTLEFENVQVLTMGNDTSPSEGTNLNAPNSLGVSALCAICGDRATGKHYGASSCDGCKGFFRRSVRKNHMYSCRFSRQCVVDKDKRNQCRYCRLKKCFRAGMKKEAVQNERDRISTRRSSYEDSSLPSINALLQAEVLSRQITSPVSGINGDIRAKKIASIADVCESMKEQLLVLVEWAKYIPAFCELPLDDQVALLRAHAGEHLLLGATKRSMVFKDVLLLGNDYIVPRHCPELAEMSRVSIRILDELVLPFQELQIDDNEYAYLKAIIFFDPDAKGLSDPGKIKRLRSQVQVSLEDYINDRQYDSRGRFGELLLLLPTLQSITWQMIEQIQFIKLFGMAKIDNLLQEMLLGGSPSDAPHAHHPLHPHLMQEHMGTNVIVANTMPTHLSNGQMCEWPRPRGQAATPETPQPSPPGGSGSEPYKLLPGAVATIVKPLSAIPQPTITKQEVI
Nuclear respiratory factor 1 (Homo sapiens), sequence (Q16656 whole entry, looked up): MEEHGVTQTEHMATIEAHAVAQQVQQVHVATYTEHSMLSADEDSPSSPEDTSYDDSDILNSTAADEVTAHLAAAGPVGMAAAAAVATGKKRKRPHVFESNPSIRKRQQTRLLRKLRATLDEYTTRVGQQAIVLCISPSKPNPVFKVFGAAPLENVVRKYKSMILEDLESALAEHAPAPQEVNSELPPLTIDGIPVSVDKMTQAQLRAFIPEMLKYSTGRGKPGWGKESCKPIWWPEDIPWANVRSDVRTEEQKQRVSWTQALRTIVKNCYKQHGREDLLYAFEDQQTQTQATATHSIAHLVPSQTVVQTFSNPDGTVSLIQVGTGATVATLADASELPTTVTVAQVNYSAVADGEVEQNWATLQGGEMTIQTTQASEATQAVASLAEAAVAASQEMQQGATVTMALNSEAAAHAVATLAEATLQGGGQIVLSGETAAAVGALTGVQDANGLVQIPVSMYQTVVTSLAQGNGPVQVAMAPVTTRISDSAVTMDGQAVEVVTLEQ

For the compound `CN(C)C(=N)N=C(N)N`, the result in assay [1], in assay [2], in [3], in assay [4], in assay [5] and in [6] was inactive. Further, the compound was called inactive in assay [7], in assay [8] and in [9].

For `CC(C)Oc1ccccc1O`, the compound was classed as inactive in [1], in assay [2], in assay [10], in assay [11], in assay [3] and in [4]. Further, the compound was called inactive in assay [5], in assay [6], in assay [7], in assay [8], in assay [9] and in assay [12]. In addition, the outcome in assay [13], in [14] and in [15] was inactive.

On to `CCCCCCCCC`, for which the call in assay [16], in [3], in assay [4], in [5], in assay [6] and in assay [7] was inactive. Also, the outcome in [8] was inactive.

On to `CC1(C)C(=O)N(Br)C(=O)N1Cl`, for which the outcome in assay [16], in [11], in assay [4], in assay [5], in [6] and in assay [8] was inactive. In addition, the concentration at half-maximal activity (AC50) in assay [7] is 100 µM (active).

In the case of `O=C(COc1ccc(Cl)cc1)N1CCN(Cc2ccc3c(c2)OCO3)CC1`, the call in assay [16], in assay [1], in assay [11], in assay [3], in assay [4] and in assay [5] was inactive. The outcome in [6] and in assay [8] was inactive. For the same compound, the figures for the AC50 in [10] and in assay [7] were 67 µM (active) and 100 µM (active), respectively.

As to `O=c1oc(=O)c2cc3c(=O)oc(=O)c3cc12`, the call in assay [16], in assay [1], in assay [10], in [11], in assay [3] and in assay [4] was inactive. The compound was classed as inactive in [5], in assay [6], in [7] and in assay [8].

Consider `C=C(C)C(=O)OCc1ccccc1`, for which the outcome in [16], in assay [2], in [10], in assay [11], in [5] and in assay [6] was inactive. Further, the call in [7] and in assay [8] was inactive.

Regarding `O=C(Cl)c1cccc(C(=O)Cl)c1`, the outcome in assay [16], in [1], in assay [2], in assay [3], in assay [4] and in [5] was inactive. Further, the compound was called inactive in assay [7], in assay [8] and in assay [9].

With `O=C1CCc2ccccc2O1`, the result in [16], in assay [1], in [10], in assay [3], in assay [4] and in assay [5] was inactive. Besides, the result in assay [8] and in [9] was inactive.

As to `ClCCCl`, the compound was classed as inactive in assay [1], in [11], in [3], in [4], in assay [5] and in [6]. The compound was called inactive in [7] and in assay [9].

Consider `Nc1ccc(S(N)(=O)=O)cc1`, for which the compound was called inactive in assay [1], in assay [10], in assay [11], in [3], in assay [4] and in assay [5]. Besides, in assay [7], the compound was called inactive.

`CCCCCCCCCCCCCCCC(=O)O`: the compound was called inactive in [1], in assay [2], in assay [10], in assay [11], in assay [3] and in assay [4]. The compound was classed as inactive in assay [5], in [6], in [7], in assay [8] and in assay [9].

As to `CC1(CO)CN(c2ccccc2)NC1=O` (stereo not drawn), the compound was classed as inactive in assay [1], in assay [2], in assay [10], in assay [11], in assay [3] and in assay [4]. Besides, the result in assay [5], in assay [6], in assay [7], in assay [8] and in [9] was inactive.

In the case of `CCCCCCCCCCC(CO)CCCCCCCC` (stereo not drawn), the outcome in [2], in assay [11], in assay [3], in assay [5], in [7] and in assay [8] was inactive. In addition, the compound was classed as inactive in assay [9].

With `O=C1C(c2[nH]c3ccc(S(=O)(=O)O)cc3c2O)=Nc2ccc(S(=O)(=O)O)cc21`, the outcome in [1], in assay [2], in assay [10], in assay [11], in assay [3] and in [4] was inactive. The outcome in assay [5] and in assay [7] was inactive.

As to `CCn1c2ccccc2c2cc(N)ccc21`, the outcome in assay [1], in [2], in assay [10], in [11], in assay [3] and in assay [4] was inactive. Besides, the result in [5], in assay [6], in assay [8], in assay [9], in [12] and in [14] was inactive. Moreover, in assay [15], the result was inactive. The AC50 is 26.4 µM (active) in [7] and 1.82 µM (active) in assay [13].

Turning to `CC1(C)OC[C@@H]2O[C@@]3(C(=O)O)OC(C)(C)O[C@H]3[C@@H]2O1`, the call in assay [1], in assay [11], in [3], in assay [4], in assay [5] and in [6] was inactive. Moreover, the result in assay [7] and in assay [8] was inactive.
